VDR inh: Inhibitors of the vitamin D receptor (VDR): qHTS; Vitamin D3 receptor (Homo sapiens), P11473; VDR-SRC2-3 peptide fluorescence polarization, 2 h; Potency, µM, for inactives: max response, negative = inhibition, most hits filed as inhibitors; 0.93% of 400,000 active; AID 504847, 2011; note: potency is the fitted concentration of half-maximal effect
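Two reagent solutions held at 4 deg C in the dark were dispensed, compounds pinned at 23 nl, and the mixture incubated 2 h at room temperature. Read-out: fluorescence polarization of VDR–SRC2-3 peptide binding.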
GCN5L2 inh: qHTS Assay for Inhibitors of GCN5L2 | GCN5L2 HAT assay, ThioGlo1 CoA-SH fluorescence | Histone acetyltransferase KAT2A (Homo sapiens), Q92830 | Potency, µM (highest dose often 58.9 µM), inactives show at the highest dose activity change, negative = inhibition, hits mostly inhibitors | 0.21% of 390,000 active; note: potency is the fitted concentration of half-maximal effect
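Preincubate 20nM GCN5L2 with compound 15 min, RT → add 50uM ThioGlo1 + 75uM H3(1-25) + 70uM acetyl-CoA → read fluorescence 0 and 20 min. Primary qHTS; fluorescent artifacts likely.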
PI4K2A block: qHTS for small molecular inhibitors of PI4K2A; Phosphatidylinositol 4-kinase type 2-alpha (Homo sapiens), Q9BTU6; AID 1346378, 2018; purified PI4K2A, ADP-Glo luminescence, 1 h; active compounds read low; 0.13% of 420,000 active; activity change, negative = inhibition, % at 76.9 µM; in the data active = activity change below about -50%; inconclusive = mostly about -30% to -49%;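 note: -100% = wells without enzyme as full effect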
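Compounds are screened against recombinant PI4K2A using PI as substrate and ATP, the latter dispensed at 300 microM. Reactions run one hour at ambient temperature before ADP-Glo detection; full inhibition defined by wells lacking enzyme.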
GLS inh: qHTS for Inhibitors of Glutaminase (GLS); Glutaminase kidney isoform, mitochondrial (Homo sapiens), O94925; GLS enzymatic activity, qHTS titration; Potency, µM (titrated, usually from 45.5 µM), without a hit: at the highest dose activity change, negative = inhibition, actives largely listed as inhibitors; 0.21% of 410,000 active; note: potency is the fitted concentration of half-maximal effect
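Enzyme dispensed in phosphate buffer (45 mM, pH 8.2, 0.02% Tween-20), compounds pinned in, then 1 mM L-glutamine solution and the glutamate oxidase–HRP–Amplex Red mix added; fluorescence read immediately and again after 30 min at room temperature.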
PLK1 PBD inh: qHTS for Inhibitors of PLK1-PDB (polo-like kinase 1 - polo-box domain): Primary Screen; Serine/threonine-protein kinase PLK1 (Homo sapiens), P53350; Plk1 PBD binding of FITC phosphopeptide, fluorescence polarization; Potency, µM, for inactives: max response, negative = inhibition, actives largely listed as inhibitors; 2.8% of 360,000 active; AID 720504, 2013; note: potency is the fitted concentration of half-maximal effect; series mostly up to about 57 µM; nearly all actives have a fitted effect of over 65% in size
The depositor's hits bear a star. Most compounds without a hit are left out; they make up all but 3.1% or so of the library. Unless noted, calls come from the whole dose curve; as a rule, active = well fitted curve in the direction sought with a large enough effect; inconclusive = small, poorly fitted or top-dose-only effect, or another doubt; inactive = no such curve, though single readings can be large; an effect the other way counts as inactive or inconclusive. Unless noted, % is set by controls: 0 for no effect and ±100 for the full control effect.

What do the screens show for `O=C1C(=Cc2ccco2)CCC1=Cc1ccco1`?
VDR inh: inconclusive; PI4K2A block: -59.1*; GLS inh: 72.7%; PLK1 PBD inh: inconclusive

Results for C=C(C)Cc1c(C)c(C#N)c2[nH]c3ccccc3n2c1=O ?
VDR inh: 6.4%; GCN5L2 inh: inconclusive; PI4K2A block: 4.0; GLS inh: 31.6%; PLK1 PBD inh: -6.2%

What do the screens show for `COC(=O)Cn1c2ccc(Cl)cc2c2nc(C)sc21`?
VDR inh: -9.6%; GCN5L2 inh: -3.0%; PI4K2A block: 5.5; GLS inh: 2.5%; PLK1 PBD inh: -7.5%

What do the screens show for `Cc1ccc(/C=N/Nc2ccc(C(=O)O)cc2)s1`?
VDR inh: 1.5%; GCN5L2 inh: inconclusive; PI4K2A block: inconclusive; GLS inh: 0.0%; PLK1 PBD inh: -25.8%

How did COC(=O)CCC(=O)N1C2=NC3=C(C(=O)N(Cc4ccc5c(c4)OCO5)C3=O)C3N(C)c4ccccc4[C@]23C[C@H]1CO (some centres undefined) do in these assays?
PI4K2A block: 5.8

What do the screens show for `COc1ccc(C2=CC3=C(Br)C(=O)C(C)(OC(=O)c4cnc5ccccc5n4)C(=O)C3=CO2)cc1` (centres undefined)?
VDR inh: 0.1%

What do the screens show for `C=CCSc1nc2[nH]ncc2c(=O)[nH]1`?
VDR inh: -15.5%; GCN5L2 inh: 0.2%; PI4K2A block: 0.5; GLS inh: 0.4%; PLK1 PBD inh: 29.9µM*

How did COc1ccc(C)cc1NC(=O)C(NC(=O)c1cc(OC)c(OC)c(OC)c1)C(C)C (centres undefined) do in these assays?
VDR inh: inconclusive; GCN5L2 inh: 3.3%; PI4K2A block: 4.8; GLS inh: 0.4%; PLK1 PBD inh: 29.9µM*

How did CC1=C(c2ccccc2)[N+](=O)C2(CCCC2)N1[O-] do in these assays?
VDR inh: -17.6%; GCN5L2 inh: -2.5%; PI4K2A block: 5.3; GLS inh: 10.9%; PLK1 PBD inh: -0.5%

What do the screens show for `Cc1cc(O)ccc1Nc1nc(-c2sc(N)nc2C)cs1`?
VDR inh: -15.0%; GCN5L2 inh: -16.7%; PI4K2A block: -6.0; GLS inh: 40.4%; PLK1 PBD inh: inconclusive

How did CCCC(=O)Nc1cc(C)c(NC(=O)c2ccccn2)cn1 do in these assays?
VDR inh: -9.1%; GCN5L2 inh: inconclusive; PI4K2A block: -5.5; GLS inh: 13.9%; PLK1 PBD inh: inconclusive

How did CCOc1ccccc1NC(=O)CCS(=O)(=O)c1ccc2c(c1)CCN2C(C)=O do in these assays?
VDR inh: -5.1%; GCN5L2 inh: -5.8%; PI4K2A block: 8.9; GLS inh: -0.7%; PLK1 PBD inh: 21.2µM*

Results for CCNC(=O)CCn1nc(-c2ccc(C)cc2)c2ccccc2c1=O ?
VDR inh: -2.6%; GCN5L2 inh: 24.8%; PI4K2A block: 7.4; GLS inh: 68.4%; PLK1 PBD inh: 29.9µM*

How did CN1CC=C2C(C#N)=C(N)C(C#N)(C#N)C(c3ccsc3)C2C1 (centres undefined) do in these assays?
VDR inh: -4.6%; GCN5L2 inh: 3.4%; PI4K2A block: -6.9; GLS inh: -13.1%; PLK1 PBD inh: inconclusive

What do the screens show for `O=C(NCCCc1ccccc1)c1cccc(NC(=O)C2CC2)c1`?
VDR inh: 9.0%; PI4K2A block: 5.3; GLS inh: -1.8%; PLK1 PBD inh: -13.3%

Results for CC(C)(C)c1ccc(C(=O)O/N=C(\N)c2ccccn2)cc1 ?
VDR inh: -8.3%; GCN5L2 inh: -6.5%; PI4K2A block: inconclusive; GLS inh: -7.5%; PLK1 PBD inh: -5.1%

Results for Cc1cc(C(=O)N/N=C/c2ccc(O)c(O)c2O)c(C)n1-c1ccccc1 ?
VDR inh: -21.2%; GCN5L2 inh: inconclusive; PI4K2A block: -10.8; GLS inh: 15.8µM*; PLK1 PBD inh: 6.7µM*

What do the screens show for `CO/N=C(/C(=O)N[C@@H]1C(=O)N2C(C(=O)O)=C(CSc3nc(C)c(CC(=O)O)s3)CS[C@H]12)c1csc(N)n1`?
VDR inh: 35.5µM*; GCN5L2 inh: -7.9%; GLS inh: -18.2%
